Source: PubChem BioAssay AID1578 (Sanford-Burnham Center for Chemical Genomics, 2009)
About 3,000 (1%) of roughly 290,000 compounds were called active. The entries come from a sample that favours actives as a whole. Values without a mark were called inactive. Cut-off read from the data, not from the text of the source: active = inhibition mostly above about 36% (no sharp cut-off); inactive = mostly below about 34%.

Experiment: inhibition of NOD1-driven NF-kB reporter – cell-based, luminescence, uHTS, primary screen (AID 1578);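 note: HEK-293T reporter cells stimulated with the NOD1 agonist gamma-tri-DAP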
Conditions: NOD1-driven NF-kB luciferase reporter cells, at 4 µM, active compounds read high

| SMILES | inhibition |
| --- | --- |
| CCOC(=O)Cn1cc(/C=N/NC(=O)c2cc3ccccc3o2)c2ccccc21 | 35.8% (active) |
| O=C(NCCN1C(=O)S/C(=C\c2ccc(F)cc2)C1=O)c1cccc(S(=O)(=O)N2CCOCC2)c1 | 21.8% |
| CN(Cc1ccc2nonc2c1)Cc1nc(Cc2cccc(F)c2)no1 | -14.8% |
| Nc1ccc(Oc2ccc(F)cc2)nc1 | -4.6% |
| Cc1occc1C(=O)Nc1ccc2ccccc2c1 | -121% |
| CCOc1ncccc1C(=O)Nc1cccc(-c2nnc3n2CCCCC3)c1 | -22.1% |
| Cc1cc(NC(=O)CN(C)C)c([N+](=O)[O-])cc1C | -1.4% |
| COC(=O)Cn1c(=O)c(C(=O)CCl)c(N)n(Cc2ccccc2)c1=O | 69.8% (active) |
| CCn1c2ccccc2c2cc(/C=N/NC(=O)c3cc(O)cc(O)c3)ccc21 | 58.8% (active) |
| Cc1cccc(COCC(CC(C)C)N2CCN(C(=O)c3ccc(C(C)(C)C)cc3)CCC2=O)c1 (centres undefined) | 77% (active) |
| CCCCn1c(CCC(=O)O)nc2c1c(=O)[nH]c(=O)n2CCC | -15.7% |
| O=C(N/N=C(/CC(=O)c1cccs1)C(F)(F)F)c1ccc(O)cc1 | -19.9% |
| O=[N+]([O-])c1cc(Cl)cc(/C=N/Nc2nc3ccccc3s2)c1O | 1.6% |
| CCc1c(C)nc2ncnn2c1NCCc1ccccc1 | 24% |
| COc1ccccc1OCCCCN1CCC(C)CC1 | -6.9% |
| C/C=C(\CS(=O)(=O)c1ccccc1)S(=O)(=O)c1ccccc1 | 60.5% |
| COc1ccc(OCC(=O)N/N=c2\oc3c(OC)cccc3cc2C(N)=O)cc1 | -30.3% |
| CCOC(=O)c1ccc(N2C(=O)C(C)=C(C)C2=O)cc1 | -37.3% |
| Clc1ccc(COn2c(-c3ccc(Cl)cc3)nc3ccccc32)cc1 | -31.8% |
| COc1ccc(CNc2ncnc3cc(OC)c(OC)cc23)cc1OC | -17% |
| COc1ccc(CS(=O)(=O)/C(Cl)=C(/Cl)C(=O)Nc2ccc(OC)nc2)cc1 | 78.4% (active) |
| CC1(C)C2CCC1(C)C(OC(=O)C[n+]1ccccc1N)C2 (centres undefined) | -14.7% |
| COc1cccc(C(=O)NCc2ccc3c(c2)OCO3)c1OC | -33% |
| Cc1ccc(C(=O)Nc2nc(C)c(C)s2)o1 | -44.9% |
| Cn1c(SCC(=O)NCC2CCCO2)nc2c(c1=O)SCC2 (centres undefined) | -11.7% |
| CCn1c(CC(=O)Nc2ccc(OC)cc2)nnc1SCC(=O)N1CCOCC1 | -21.2% |
| COc1ccccc1C(=O)Nc1cccnc1 | -35.2% |
| Cc1ccc2nc(NC(=O)c3ccccc3F)sc2c1 | -69.7% |
| O=C(Nc1ccccc1)c1ccc(Nc2c([N+](=O)[O-])cc([N+](=O)[O-])c3ccccc23)cc1 | -8.1% |
